Where “and” joins values, the source holds several entries; their conditions need not be identical. Equal values may be shown once. Records with an inconclusive call do not appear. Calls of active or inactive are those of the source. How the source made its calls: active means hit-call score of the fitted dose curve at least 0.9, where 1 is the maximum; inconclusive means response in the unintended direction; inactive means score below 0.9.

A short description of one experiment: LTEA_HepaRG_LDH_cytotoxicity: Cytotoxicity Assessment in the Life Technologies and Expression Analysis (LTEA) Assay (AID 2283563).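 On AC50: LDH activity released into spent culture medium as a marker of cell death.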 In short, it runs like this:
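Human HepaRG hepatic cells are treated with test chemicals for 48 h at up to 100 uM in 0.5% DMSO. Cytotoxicity is scored from medium LDH against the vehicle control.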
`COCCOCCO`: the compound was called inactive. Regarding `Nc1cc2c3c(c1)C(c1ccccc1)=N[C@@H](NC(=O)c1cccnc1)C(=O)N3CC2`, the outcome was inactive. On to `CCNc1nc(Cl)nc(NC(C)(C)C)n1`, for which the outcome was inactive.

`CC(Cl)(Cl)C(=O)O`: the compound was called inactive. Same read-out and setting: under `Cc1cccc(N)c1` stands “inactive”; under `CC(Cc1ccc(OCC(=O)O)cc1)NCC(O)c1csc(C(F)(F)F)n1` (stereo not drawn), “inactive”. On the same count and under the same terms, under `CSC(C)(C)C=NO` stands “inactive”; under `Cc1ccc(N)cc1N`, “inactive”; under `CCOS(=O)(=O)OCC`, “inactive”. Still for that read-out and setting: under `CCCCN(CCCC)SN(C)C(=O)Oc1cccc2c1OC(C)(C)C2` stands “inactive”; under `CCOC(=O)c1ccccc1C(=O)OCC`, “inactive”; under `CCCCc1ccccc1`, “inactive”. As to `c1nc[nH]n1`, the compound was called inactive. In the case of `O=P(Oc1ccccc1)(Oc1ccccc1)Oc1ccccc1`, the AC50 was 72.7 µM (active). With `ClC(Cl)c1ccccc1`, the call was inactive. On the same count and under the same terms, under `Cc1ccc([N+](=O)[O-])cc1C` stands “inactive”; under `O=[N+]([O-])c1ccccc1`, “inactive”; under `CN(C)C(=O)Cl`, “inactive”.

Turning to `O=P1(N(CCCl)CCCl)NCCCO1` (stereo not drawn), the call was inactive. Take `[N-]=[N+]=[N-]`: the result was inactive.

In the case of `Nc1ccc(Cl)cc1`, the compound was called inactive.

Regarding `CCC(C)(C)c1ccc(O)cc1`, the compound was classed as inactive.

As for `c1cc2c3c(cccc3c1)CC2`, the compound was classed as inactive. Consider `O=C(O)C1C(C(=O)O)C2(Cl)C(Cl)=C(Cl)C1(Cl)C2(Cl)Cl` (stereo not drawn), for which the compound was called inactive. Still for that read-out and setting: under `CCOP(=S)(OCC)SCSCC` stands “inactive”. In the case of `c1ccc2c(c1)Nc1ccccc1S2`, the result was inactive. With `O=[N+]([O-])c1ccc(Cl)c(Cl)c1`, the outcome was inactive. The same measure, in the same setting: the value for `CCCCCCCc1ccc(O)cc1` was “inactive”; that for `CCCCN(CCCC)N=O` was “inactive”. Still for that read-out and setting: under `CCCN(CCC)c1c([N+](=O)[O-])cc(C(C)C)cc1[N+](=O)[O-]` stands “inactive”.

A short description of a further experiment: ATG_XTT_Cytotoxicity: Cytotoxicity Assessment in the Attagene TRANS-FACTORIAL HepG2 Assay (AID 2283584).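 On AC50: XTT signal for cell number as viability in transfected HepG2 cells; cells exposed to compound for 24 h before reading; active means loss of viability signal versus DMSO baseline.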 In short, it runs like this:
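Transfect HepG2 with GAL4-UAS reporter units, dose compound, incubate 24 h, then measure viable cell number by XTT. Fit concentration response against DMSO baseline.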
Turning to `CCNc1nc(Cl)nc(NC(C)(C)C)n1`, the call was inactive. Same read-out and setting: under `CSC(C)(C)C=NO` stands “inactive”; under `CCCCN(CCCC)SN(C)C(=O)Oc1cccc2c1OC(C)(C)C2`, “inactive”. Still for that read-out and setting: under `CCCCc1ccccc1` stands “inactive”; under `c1nc[nH]n1`, “inactive”; under `O=P(Oc1ccccc1)(Oc1ccccc1)Oc1ccccc1`, “inactive”. On the same count and under the same terms, under `ClC(Cl)c1ccccc1` stands “inactive”; under `Cc1ccc([N+](=O)[O-])cc1C`, “inactive”; under `CN(C)C(=O)Cl`, “inactive”.

As to `Nc1ccc(Cl)cc1`, the compound was classed as inactive. Same read-out and setting: under `CCC(C)(C)c1ccc(O)cc1` stands “inactive”. Same read-out and setting: under `O=C(O)C1C(C(=O)O)C2(Cl)C(Cl)=C(Cl)C1(Cl)C2(Cl)Cl` (stereo not drawn) stands “inactive”; under `CCOP(=S)(OCC)SCSCC`, “inactive”; under `c1ccc2c(c1)Nc1ccccc1S2`, “inactive”. As to `O=[N+]([O-])c1ccc(Cl)c(Cl)c1`, the outcome was inactive. Take `CCCCCCCc1ccc(O)cc1`: the AC50 is 152 µM (active) and 185 µM (active) and 129 µM (active). For the compound `CCCCN(CCCC)N=O`, the compound was classed as inactive. Still for that read-out and setting: the value for `CCCN(CCC)c1c([N+](=O)[O-])cc(C(C)C)cc1[N+](=O)[O-]` was “inactive”.

The values are drawn from PubChem BioAssay (EPA / NIEHS).
